# Results: the supplement of paper PMC8728848
# Only a selection was taken, and the strongest signals are over-represented in it overall.
# What was measured:
# Test in all cases: glycan array binding signal (z-score within array); higher = stronger binding
# Conditions in all cases: glycan notation: IUPAC condensed, linker removed
# [1] = target: Fuc(a1-2)Gal
# Summary of the method: (§1)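 Glycan array data were curated from 3228 arrays in the Consortium for Functional Glycomics database and kept only where the protein sequence was available. Glycan names were converted to IUPAC-condensed notation, and columns mapping to the same glycan were averaged. The binding signal is a within-array Z-score, averaged across arrays of the same protein sequence at different concentrations or buffers and across linkers. Negative Z-scores can be read as non-binding.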
# [2] = target: Fuc(a1-2)Gal(b1-3)GlcNAc(b1-3)[Fuc(a1-2)Gal(b1-3)GlcNAc(b1-6)]GalNAc
# Summary of the method: as §1
# [3] = target: Fuc(a1-2)Gal(b1-3)GlcNAc6S
# Summary of the method: as §1
# [4] = target: Fuc(a1-2)Gal(b1-4)GlcNAc(b1-2)Man(a1-3)[Fuc(a1-2)Gal(b1-4)GlcNAc(b1-2)Man(a1-6)]Man(b1-4)GlcNAc(b1-4)[Fuc(a1-6)]GlcNAc
# Summary of the method: as §1
# [5] = target: Fuc(a1-2)Gal(b1-4)GlcNAc(b1-3)GalNAc
# Summary of the method: as §1
# [6] = target: Fuc(a1-2)Gal(b1-4)GlcNAc(b1-3)[Fuc(a1-2)Gal(b1-4)GlcNAc(b1-6)]GalNAc
# Summary of the method: as §1
# [7] = target: Fuc(a1-2)[Gal(a1-3)]Gal(b1-3)GalNAc
# Summary of the method: as §1
# [8] = target: Fuc(a1-2)[Gal(a1-3)]Gal(b1-3)GlcNAc
# Summary of the method: as §1
# [9] = target: Fuc(a1-2)[Gal(a1-3)]Gal(b1-4)Glc
# Summary of the method: as §1
# [10] = target: Fuc(a1-2)[Gal(a1-3)]Gal(b1-4)GlcNAc(b1-3)GalNAc
# Summary of the method: as §1
# [11] = target: Fuc(a1-2)[GalNAc(a1-3)]Gal
# Summary of the method: as §1
# [12] = target: Fuc(a1-2)[GalNAc(a1-3)]Gal(b1-3)GlcNAc
# Summary of the method: as §1
# [13] = target: Fuc(a1-2)[GalNAc(a1-3)]Gal(b1-3)GlcNAc(b1-2)Man(a1-3)[Fuc(a1-2)[GalNAc(a1-3)]Gal(b1-3)GlcNAc(b1-2)Man(a1-6)]Man(b1-4)GlcNAc(b1-4)GlcNAc
# Summary of the method: as §1
# [14] = target: Fuc(a1-2)[GalNAc(a1-3)]Gal(b1-3)GlcNAc(b1-6)GalNAc
# Summary of the method: as §1
# [15] = target: Fuc(a1-2)[GalNAc(a1-3)]Gal(b1-4)Glc
# Summary of the method: as §1
# [16] = target: Gal(a1-4)Gal(b1-4)GlcNAc(b1-2)Man(a1-3)[Gal(a1-4)Gal(b1-4)GlcNAc(b1-2)Man(a1-6)]Man(b1-4)GlcNAc(b1-4)GlcNAc
# Summary of the method: as §1
# [17] = target: Gal(b1-2)Gal
# Summary of the method: as §1
# [18] = target: Gal(b1-3)Gal
# Summary of the method: as §1
# [19] = target: Gal(b1-3)GalNAc(a1-3)[Fuc(a1-2)]Gal(b1-4)Glc
# Summary of the method: as §1
# [20] = target: Gal(b1-3)GalNAc(a1-3)[Fuc(a1-2)]Gal(b1-4)GlcNAc
# Summary of the method: as §1
# [21] = target: Gal(b1-3)[Fuc(a1-4)]GlcNAc(b1-2)Man(a1-3)[Gal(b1-3)[Fuc(a1-4)]GlcNAc(b1-2)Man(a1-6)]Man(b1-4)GlcNAc(b1-4)[Fuc(a1-6)]GlcNAc
# Summary of the method: as §1
# [22] = target: Gal(b1-3)[Fuc(a1-4)]GlcNAc(b1-6)GalNAc
# Summary of the method: as §1
# [23] = target: Gal(b1-4)GalNAc(a1-3)[Fuc(a1-2)]Gal(b1-4)GlcNAc
# Summary of the method: as §1
# [24] = target: Gal(b1-4)GlcNAc(a1-6)Gal(b1-4)GlcNAc
# Summary of the method: as §1
# [25] = target: Gal(b1-4)GlcNAc(b1-3)Gal(b1-4)Glc
# Summary of the method: as §1
# [26] = target: Gal(b1-4)GlcNAc(b1-3)Gal(b1-4)[Fuc(a1-3)GlcNAc(b1-6)]Gal(b1-4)Glc
# Summary of the method: as §1
# [27] = target: Gal(b1-4)GlcNAc(b1-6)[Gal(b1-3)]GalNAc
# Summary of the method: as §1
# [28] = target: Gal3S(b1-4)GlcNAc
# Summary of the method: as §1
# [29] = target: GalNAc(b1-3)GalNAc
# Summary of the method: as §1
# [30] = target: GalNAc(b1-4)Gal(b1-4)Glc
# Summary of the method: as §1
# [31] = target: GalNAc(b1-4)GlcNAc
# Summary of the method: as §1
# [32] = target: Kdn(a2-3)Gal(b1-4)Glc
# Summary of the method: as §1
# [33] = target: Man(a1-2)Man(a1-3)[Man(a1-2)Man(a1-6)]Man(a1-6)[Man(a1-2)Man(a1-2)Man(a1-3)]Man(b1-4)GlcNAc(b1-4)GlcNAc
# Summary of the method: as §1
# [34] = target: Neu5Ac(a2-3)Gal(b1-3)GlcNAc(b1-3)Gal(b1-3)GlcNAc
# Summary of the method: as §1
# [35] = target: Neu5Ac(a2-3)Gal(b1-4)GlcNAc(b1-2)Man
# Summary of the method: as §1
# [36] = target: Neu5Ac(a2-3)Gal(b1-4)[Fuc(a1-3)]GlcNAc(b1-3)Gal(b1-4)[Fuc(a1-3)]GlcNAc(b1-3)Gal(b1-4)[Fuc(a1-3)]GlcNAc
# Summary of the method: as §1
# [37] = target: Neu5Ac(a2-3)[GalNAc(b1-4)]Gal(b1-4)GlcNAc(b1-3)GalNAc
# Summary of the method: as §1
# [38] = target: Neu5Ac(a2-6)Gal(b1-4)GlcNAc(b1-2)Man(a1-3)[Neu5Ac(a2-6)Gal(b1-4)GlcNAc(b1-2)Man(a1-6)]Man(b1-4)GlcNAc(b1-4)GlcNAc
# Summary of the method: as §1
# [39] = target: Neu5Ac(a2-6)Gal(b1-4)GlcNAc(b1-2)Man(a1-6)[Man(a1-3)]Man(b1-4)GlcNAc(b1-4)GlcNAc
# Summary of the method: as §1
# [40] = target: Neu5Ac(a2-6)GlcNAc(b1-4)GlcNAc
# Summary of the method: as §1
# [41] = target: Neu5Ac(a2-8)Neu5Ac
# Summary of the method: as §1
# [42] = target: Neu5Ac(b2-6)GalNAc
# Summary of the method: as §1
# [43] = target: Neu5Ac9Ac(a2-3)Gal(b1-4)GlcNAc
# Summary of the method: as §1
binder,measurement,setting,value
"Gal 4 (Homo sapiens), Q8K419 (protein) MAYVPAPGYQPTYNPTLPYKRPIPGGLSVGMSVYIQGMAKENMRRFHVNFAVGQDDGADVAFHFNPRFDGWDKVVFNTMQSGQWGKEEKKKSMPFQKGKHFELVFMVMPEHYKVVVNGNSFYEYGHRLPVQMVTHLQVDGDLELQSINFLGGQPAAAPYPGAMTIPAYPAGSPGYNPPQMNTLPVMTGPPVFNPRVPYVGALQGGLTVRRTIIIKGYVLPTARNFVINFKVGSSGDIALHLNPRIGDSVVRNSFMNGSWGAEERKVAYNPFGPGQFFDLSIRCGMDRFKVFANGQHLFDFSHRFQAFQMVDTLEINGDITLSYVQI",glycan array binding signal (z-score),[1],-0.2
same,glycan array binding signal (z-score),[2],-0.088
same,glycan array binding signal (z-score),[3],1.3
same,glycan array binding signal (z-score),[4],-0.202
same,glycan array binding signal (z-score),[5],-0.199
same,glycan array binding signal (z-score),[6],-0.189
same,glycan array binding signal (z-score),[7],0.833
same,glycan array binding signal (z-score),[8],2.91
same,glycan array binding signal (z-score),[9],3.5
same,glycan array binding signal (z-score),[10],-0.006
same,glycan array binding signal (z-score),[11],-0.2
same,glycan array binding signal (z-score),[12],4.09
same,glycan array binding signal (z-score),[13],1.51
same,glycan array binding signal (z-score),[14],1.99
same,glycan array binding signal (z-score),[15],9.63
same,glycan array binding signal (z-score),[16],-0.194
same,glycan array binding signal (z-score),[17],-0.201
same,glycan array binding signal (z-score),[18],0.459
same,glycan array binding signal (z-score),[19],13.2
same,glycan array binding signal (z-score),[20],2.3
same,glycan array binding signal (z-score),[21],-0.174
same,glycan array binding signal (z-score),[22],-0.193
same,glycan array binding signal (z-score),[23],2.3
same,glycan array binding signal (z-score),[24],-0.188
same,glycan array binding signal (z-score),[25],1.11
same,glycan array binding signal (z-score),[26],-0.185
same,glycan array binding signal (z-score),[27],-0.059
same,glycan array binding signal (z-score),[28],-0.136
same,glycan array binding signal (z-score),[29],-0.182
same,glycan array binding signal (z-score),[30],-0.211
same,glycan array binding signal (z-score),[31],-0.18
same,glycan array binding signal (z-score),[32],-0.243
same,glycan array binding signal (z-score),[33],-0.178
same,glycan array binding signal (z-score),[34],0.182
same,glycan array binding signal (z-score),[35],-0.197
same,glycan array binding signal (z-score),[36],-0.198
same,glycan array binding signal (z-score),[37],-0.147
same,glycan array binding signal (z-score),[38],-0.187
same,glycan array binding signal (z-score),[39],-0.204
same,glycan array binding signal (z-score),[40],-0.205
same,glycan array binding signal (z-score),[41],-0.203
same,glycan array binding signal (z-score),[42],-0.196
same,glycan array binding signal (z-score),[43],-0.189
